# BAZ2B block: qHTS Assay for Inhibitors of BAZ2B; AID 504333, 2011; Bromodomain adjacent to zinc finger domain protein 2B (Homo sapiens), Q9UIF8; AlphaScreen BAZ2B-H3K14Ac peptide displacement; Potency, µM (titrated, usually from 114 µM), most hits filed as inhibitors; 360,000 compounds, 4.4% hits; note: nearly all actives have a fitted effect of over 60% in size
#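 In this displacement format the biotinylated H3(5-23) peptide acetylated at Lys14 serves as ligand at 50 nM, with BAZ2B at 50 nM in PBS pH 7.4 containing 0.01% Tween-20. Donor and acceptor beads are 10 ug/mL final.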
# PLK1 PBD inh: qHTS for Inhibitors of PLK1-PDB (polo-like kinase 1 - polo-box domain): Primary Screen. AID 720504, 2013. 360,000 compounds, 2.8% hits. Potency, µM, hits mostly inhibitors. Serine/threonine-protein kinase PLK1 (Homo sapiens), P53350. Plk1 PBD binding of FITC phosphopeptide, fluorescence polarization; note: series mostly up to about 57 µM; nearly all actives have a fitted effect of over 65% in size
# Target sequence (P53350 whole entry, looked up, the tested form may be a part): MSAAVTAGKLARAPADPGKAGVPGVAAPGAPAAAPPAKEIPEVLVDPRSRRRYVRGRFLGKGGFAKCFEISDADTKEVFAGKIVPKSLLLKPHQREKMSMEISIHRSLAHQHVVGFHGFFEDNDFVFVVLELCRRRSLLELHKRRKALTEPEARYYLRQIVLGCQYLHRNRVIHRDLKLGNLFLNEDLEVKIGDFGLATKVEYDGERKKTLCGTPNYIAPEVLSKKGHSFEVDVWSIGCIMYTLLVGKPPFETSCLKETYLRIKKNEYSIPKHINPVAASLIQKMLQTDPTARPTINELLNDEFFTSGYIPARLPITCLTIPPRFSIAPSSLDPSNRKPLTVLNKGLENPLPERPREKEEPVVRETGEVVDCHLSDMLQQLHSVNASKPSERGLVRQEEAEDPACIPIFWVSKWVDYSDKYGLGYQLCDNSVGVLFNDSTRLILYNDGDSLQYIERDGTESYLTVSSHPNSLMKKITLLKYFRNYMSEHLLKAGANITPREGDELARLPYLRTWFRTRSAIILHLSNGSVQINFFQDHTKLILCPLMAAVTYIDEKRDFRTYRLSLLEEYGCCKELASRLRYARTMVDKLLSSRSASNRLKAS
# JMJD2A Tudor inh: qHTS Assay for Inhibitors of JMJD2A-Tudor Domain | Lysine-specific demethylase 4A (Homo sapiens), O75164 | AlphaScreen JMJD2A-Tudor / H3K4me3 peptide binding | Potency, µM (highest dose often 114 µM), usual class: inhibitors | 390,000 compounds, 4.4% hits; note: nearly all actives have a fitted effect of over 50% in size
# Sfp inh: qHTS Assay for Inhibitors of Bacillus subtilis Sfp phosphopantetheinyl transferase (PPTase) | 4'-phosphopantetheinyl transferase ffp (Bacillus subtilis), Q9F4F7 | Biochemical Sfp PPTase activity, qHTS | Potency, µM, actives largely listed as inhibitors | 310,000 compounds, 3.5% hits | AID 1490, 2009;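 note: the enzyme is Sfp with the accession as filed and its product quenches rhodamine fluorescence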
#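 After 15 min at room temperature with compound, 15 nM Sfp received 5 uM rhodamine-CoA plus 12.5 uM BHQ-2-ybbR (50 mM Hepes pH 7.6, 10 mM MgCl2). Rate came from the fluorescence difference over 30 min, ex 525/em 598 nm.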
# HP1b chromo inh: HTS for Inhibitors of HP1-beta Chromodomain Interactions with Methylated Histone Tails; Chromobox protein homolog 1 (Homo sapiens), P83916; AlphaScreen HP1-beta / biotin-H3K9me3 peptide binding; Potency, µM (titrated, usually from 114 µM), hits mostly inhibitors; 390,000 compounds, 0.56% hits; AID 540317, 2011; note: nearly all actives have a fitted effect of over 70% in size
#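 HP1-beta protein (50 nM final) preincubated 30 min at room temperature with biotinylated H3(1-18)K9me3 peptide (50 nM) in PBS pH 7.4, 0.01% Tween-20, then compound added for 30 min. AlphaScreen streptavidin donor/nickel chelate acceptor beads (10 ug/mL final), 30 min dark, luminescence read.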
# G9a block: qHTS Assay for Inhibitors of Histone Lysine Methyltransferase G9a; 350,000 compounds, 8.8% hits; AID 504332, 2011; Histone-lysine N-methyltransferase EHMT2 (Homo sapiens), Q96KQ7; Potency, µM (top dose mostly 102 µM), hits mostly inhibitors; G9a H3K9 monomethylation, AlphaScreen, 2 h; note: nearly all actives have a fitted effect of over 75% in size
#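 AlphaScreen detection with an anti-monomethyl H3K9 antibody quantified product after a 2 h room-temperature reaction containing 500 nM biotinylated H3K9 peptide, 20 µM SAM and 20 nM enzyme, which had been preincubated 15 min with compound.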
# Numbers stand for hits; – = inactive; ? = inconclusive; · = no result shown; ! = repeats disagree; [ ] = remark or other dose. Sampled rows, rich in hits. Any-hit rate of the full collection: about 12%. Calls come from the whole dose curve; as a rule, active = well fitted curve in the direction sought with a large enough effect; inconclusive = small, poorly fitted or top-dose-only effect, or another doubt; inactive = no such curve, though single readings can be large; an effect the other way counts as inactive or inconclusive.
SMILES,BAZ2B block,PLK1 PBD inh,JMJD2A Tudor inh,Sfp inh,HP1b chromo inh,G9a block
CCCC1(C(=O)OCC)NC(c2ccc(N(C)C)cc2)C2C(=O)N(c3ccccc3)C(=O)C21 (stereo not given),–,–,?,–,–,8.9µM
CN(C)S(=O)(=O)Nc1cc(Cl)cc(Cl)c1,–,29.9µM,39.8µM,–,–,–
O=C(O)Cc1ccc(C(=O)c2ccccc2F)s1,–,–,–,–,–,44.7µM
CCOC(=O)n1cc(-c2cnc(CNC(=O)C(C)(c3ccccc3)c3ccccc3)o2)c2ccccc21,–,–,?,–,–,45µM
COc1ccc(C(=O)NCCn2cc(SCC(=O)NCCc3ccc(OC)c(OC)c3)c3ccccc32)cc1,?,·,–,·,–,–
CCN(CC)S(=O)(=O)c1ccc(N2CCCC2)c(NC(=O)c2ccc(OC)cc2OC)c1,–,–,–,79µM,–,28µM
CC1c2ccccc2SC(CCCN(C)C)c2ccccc21 (stereo not given),–,–,–,44.7µM,–,56.2µM
Cc1ccc(NS(=O)(=O)c2ccc(Br)cc2)nc1,–,–,–,–,–,–
CC(C)(C)OC(=O)Nc1ncnc2c1C(c1ccccc1)c1c(ccc3ccccc13)O2 (stereo not given),·,·,–,·,·,·
O=C(Nc1cccc(NC(=O)c2nccc3ccccc23)c1)c1ccco1,–,–,–,–,–,45µM
COc1ccc(N=Nc2cnc(C)nc2-c2ccccc2)cc1,20µM,–,40µM,–,–,14µM
C=CCNC(=S)Nc1sc2c(c1C#N)CCCC2,–,–,–,?,–,45µM
Cc1nnc(SCC(=O)Nc2nccs2)n(N)c1=O,–,–,–,–,–,–
O=C(NNC(=S)NC(=O)c1ccc(Br)cc1)c1cccc([N+](=O)[O-])c1,–,27µM,–,–,–,35µM
CN1C(=O)/C(=C/c2cn(CC(=O)N3CCCCC3)c3ccccc23)NC1=S,–,–,–,–,–,39.8µM
COc1ccc2oc(C(=O)c3ccccc3)c(N)c2c1,–,–,–,–,–,–
CCCc1n[nH]c(=S)n1Cc1ccco1,–,–,5.01µM,?,–,?
COC(=O)c1ccc2c(c1)N(C)S(=O)(=O)c1cnc(SCC(=O)C(C)(C)C)nc1-2,–,–,–,–,–,5µM
O=C(c1cc(-c2ccc(Br)cc2)nc2ccccc12)N1CCN(c2ccccc2O)CC1,–,–,?,·,–,50.1µM
COc1cc(SC#N)ccc1N=Cc1c(C)[nH]n(-c2ccc(C)c(C)c2)c1=O,–,?,–,–,–,10µM
C=C1C(=O)OC(CCCCCCCC)C1C(=O)O (stereo not given),·,·,·,–,·,·
Cc1ccc(S(=O)(=O)N(Cc2ccccc2)c2ccccc2C(=O)NCc2ccco2)cc1,?,–,?,–,–,50.1µM
CNc1cncc(-c2cccc(C(=O)N(C)C)c2)n1,·,–,·,·,·,·
Cc1ccc2cccc(NC(=O)c3ccc(-c4ccc(Cl)cc4Cl)o3)c2n1,–,·,–,·,–,–
N#CC(C#N)=C1c2cc(S(N)(=O)=O)ccc2-c2ccc(S(N)(=O)=O)cc21,–,–,–,39.8µM,–,17.8µM
SMILES,BAZ2B block,PLK1 PBD inh,JMJD2A Tudor inh,Sfp inh,HP1b chromo inh,G9a block
Cn1nc(C2CC2)cc1NC(=O)C1(C)CCN1C(=O)CC(c1ccccc1)c1ccccc1 (stereo not given),·,–,·,·,·,·
COc1ccc(N2C(=O)c3ccccc3NC(=O)C2C(=O)NCc2ccco2)cc1 (stereo not given),·,–,·,·,·,·
CN(C)/C=C/C(=O)c1ncc(C(F)(F)F)cc1Cl,–,–,–,–,–,?
O=C(Nc1ccccc1[N+](=O)[O-])c1cncc(Br)c1,–,30µM,?,–,–,–
CN1CCN(CCCOc2ccc(-c3ccccc3)cc2)CC1,–,21µM,?,–,–,·
COc1ccc(NCc2ccccc2[N+](=O)[O-])cc1OC,50µM,–,50µM,–,?,11µM
Nc1nc(=S)c2ncn([C@H]3O[C@@H](CO)[C@@H](O)[C@@H]3O)c2[nH]1,·,·,·,11µM,·,?
CC(C)C(=O)NC(c1ccco1)c1c(O)ccc2ccccc12 (stereo not given),–,–,?,–,–,32µM
O=C(N/N=C\c1ccc(Oc2ccccc2)cc1)c1csnn1,–,–,–,–,–,0.89µM
CC(=O)Nc1ccc(NS(=O)(=O)c2cc(-c3n[nH]c(=O)c4ccccc34)ccc2C)cc1,79µM,–,–,–,–,–
Cc1cc(/C=N/NC(N)=S)c(C)n1-c1ccc(Br)cc1,?,–,–,–,–,–
CCCc1cc(=O)[nH]c(SCc2nc(-c3ccc(C)cc3)no2)n1,–,·,–,·,–,–
CCCCCC(=O)Nc1cccc2ccccc12,–,–,–,–,–,–
NC(=O)c1ncn([C@@H]2O[C@H](CO)[C@@H](O)[C@H]2O)c1O,–,–,–,–,–,25µM!
COc1cc(/C=C2/C(=N)N3N=C(CC(=O)N4CCOCC4)SC3=NC2=O)ccc1OC(C)c1ccccc1 (stereo not given),–,?,–,–,–,–

# High-throughput results from PubChem BioAssay.
